Experimental data as given in PubChem BioAssay AID1347165 (National Center for Advancing Translational Sciences (NCATS), 2019).
About 5,700 (2.6%) of roughly 220,000 compounds were called active. Not shown: some 18% with an inconclusive outcome. For the sample, actives were picked, then their nearest neighbours and some compounds at random. Unmarked numbers belong to inactive results. Calls follow the shape of the dose curve; as a rule, active = well fitted inhibition curve with a large enough effect; inconclusive = small, poorly fitted or top-dose-only effect; inactive = no such curve, though single readings can be large or run the other way.

These molecules were tested against Lysine-specific demethylase 5B (Homo sapiens) (UniProt Q9UGL1) (assay: Primary screen for KDM5B Histone Demethylases FDH-coupled qHTS). Details: FDH-coupled NADH fluorescence (FDH is formaldehyde dehydrogenase); series mostly up to 57.7 µM; activity change, negative = inhibition: at the top concentration.
Chain of Lysine-specific demethylase 5B (Homo sapiens) (Q9UGL1 whole entry, looked up): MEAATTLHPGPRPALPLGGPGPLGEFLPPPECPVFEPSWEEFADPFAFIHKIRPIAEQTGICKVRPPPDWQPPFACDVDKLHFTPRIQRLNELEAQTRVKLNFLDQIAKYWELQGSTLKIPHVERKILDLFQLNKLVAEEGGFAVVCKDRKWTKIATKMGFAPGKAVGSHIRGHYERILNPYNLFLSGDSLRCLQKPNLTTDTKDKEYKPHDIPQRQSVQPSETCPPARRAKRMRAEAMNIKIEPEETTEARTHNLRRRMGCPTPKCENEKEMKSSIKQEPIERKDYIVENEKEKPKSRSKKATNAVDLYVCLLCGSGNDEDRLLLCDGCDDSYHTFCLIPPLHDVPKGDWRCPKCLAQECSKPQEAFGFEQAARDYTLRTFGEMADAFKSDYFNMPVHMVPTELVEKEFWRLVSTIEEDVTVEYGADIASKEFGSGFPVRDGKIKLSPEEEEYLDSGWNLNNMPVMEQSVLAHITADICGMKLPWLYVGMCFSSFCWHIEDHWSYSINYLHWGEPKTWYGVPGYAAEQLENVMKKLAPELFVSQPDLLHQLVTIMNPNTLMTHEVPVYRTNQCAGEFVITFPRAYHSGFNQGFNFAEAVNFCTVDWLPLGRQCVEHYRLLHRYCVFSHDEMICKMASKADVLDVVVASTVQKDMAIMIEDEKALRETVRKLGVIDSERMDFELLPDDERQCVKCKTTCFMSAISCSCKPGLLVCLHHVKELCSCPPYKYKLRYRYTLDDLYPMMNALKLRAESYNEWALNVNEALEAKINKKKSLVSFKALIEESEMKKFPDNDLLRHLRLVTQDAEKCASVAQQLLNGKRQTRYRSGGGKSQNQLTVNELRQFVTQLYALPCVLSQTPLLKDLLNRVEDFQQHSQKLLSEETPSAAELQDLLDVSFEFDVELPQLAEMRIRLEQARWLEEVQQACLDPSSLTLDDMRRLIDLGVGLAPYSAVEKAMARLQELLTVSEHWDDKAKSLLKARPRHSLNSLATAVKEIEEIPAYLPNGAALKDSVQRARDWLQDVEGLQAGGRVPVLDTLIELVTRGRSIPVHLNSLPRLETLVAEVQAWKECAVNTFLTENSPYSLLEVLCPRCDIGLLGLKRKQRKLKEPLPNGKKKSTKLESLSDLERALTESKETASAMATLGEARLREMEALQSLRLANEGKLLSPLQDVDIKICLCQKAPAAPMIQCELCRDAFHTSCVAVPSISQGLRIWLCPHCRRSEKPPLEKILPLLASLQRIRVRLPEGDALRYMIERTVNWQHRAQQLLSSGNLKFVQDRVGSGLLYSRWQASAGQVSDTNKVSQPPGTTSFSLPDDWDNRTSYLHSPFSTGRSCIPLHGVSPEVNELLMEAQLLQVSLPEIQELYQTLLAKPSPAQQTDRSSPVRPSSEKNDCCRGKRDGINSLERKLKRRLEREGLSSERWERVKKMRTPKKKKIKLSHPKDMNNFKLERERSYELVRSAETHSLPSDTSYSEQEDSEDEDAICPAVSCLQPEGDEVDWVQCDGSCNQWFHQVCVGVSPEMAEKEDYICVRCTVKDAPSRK
How it was run: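 qHTS format, multiple compound concentrations. Buffer 50 mM HEPES pH 7.5/0.01% Tween-20; 200 nM KDM5BΔAP final; 10 min compound preincubation; substrate-mix levels 12.5 µM peptide, 25 µM α-KG, 0.25 mM NAD⁺; 30 min RT; ΔRFU.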
Also: nearly all actives have a fitted effect of over 70% in size.
For activity change, negative = inhibition in this document: 0% is about no effect.
Potency is read from the fitted curve at half-maximal effect.

Compared with `Cc1ccc(C(=O)NCC(c2cccs2)N(C)C)cc1S(=O)(=O)N1CCOCC1` (centres undefined), `CC(=O)Nc1ccc(C2(C(=O)NCCCN3CCOCC3)CCCCC2)cc1` is lower in “activity change, negative = inhibition” value: -3.06% for the first, -14.7% for the second.

Compared with `O=C(c1cccc(Br)c1)N1CCN(C2=NS(=O)(=O)c3ccccc32)CC1`, `CC(C)n1ncc2cc(C(=O)N3CCCCc4ccccc43)cnc21` is lower in “activity change, negative = inhibition” value: 13% for the first, 6.87% for the second.

First: COc1ccc(NC(=O)CCCC2CCCCC2)c(OC)c1
Second: COc1ccc(S(=O)(=O)N2CCCC(C(=O)NCCCn3ccnc3)C2)cc1OC (centres undefined)
The “activity change, negative = inhibition” value of the first is lower: -4.56% for the first, 15.5% for the second.

First: COc1cccc(CN2CCN(Cc3ncccc3C)CC2)c1O
Second: COc1ccccc1CN1CCC(N2CCN(c3ccccc3OC)CC2)CC1
The “activity change, negative = inhibition” value of the first is lower: -54.2% for the first, -8.14% for the second.

Going from `CCN(CCCNC(=O)c1nn(-c2ccc(OC)cc2)c(=O)c2ccccc12)Cc1ccccc1` to `CN(Cc1ccc(F)cc1)C(=O)Cn1nc(C(=O)O)c2ccccc2c1=O`, the “activity change, negative = inhibition” value rises from -6.9% to 3.35%.

First: Cc1c(C(=O)N(Cc2nc3ccccc3c(=O)[nH]2)C(C)C)oc2ccc(Cl)cc12
Second: O=C(NC1CCCCC1)c1ccc2c(c1)N(Cc1ccc(Cl)cc1)C(=O)c1ccccc1S2=O (centres undefined)
The “activity change, negative = inhibition” value of the first is higher: -4.06% for the first, -4.14% for the second.

Compared with `CCN1C(=O)C(=O)N(CC(=O)Nc2cc(C)ccc2C)C1=O`, `CCCN1C(=O)Cc2cc(C(=O)NC3CC3)ccc21` is lower in “activity change, negative = inhibition” value: 22.3% for the first, 9.76% for the second.

Going from `O=C(c1cnccn1)N1CC2CC(C1)[C@H]1CCCC(=O)N1C2` (some centres undefined) to `Cc1ccc(C(=O)N2CC[C@H](CO)[C@H](NC(=O)C3CC3)C2)cn1`, the “activity change, negative = inhibition” value falls from 23.3% to -23.3%.

First: Cc1ccc(N(CC(=O)NC2CCCCCCC2)S(=O)(=O)N(C)C)cc1
Second: CC(=O)N1CCC(Cc2ccc(C(=O)NC3CC3)cc2)CC1
The “activity change, negative = inhibition” value of the first is higher: 15.6% for the first, 4.77% for the second.

First: Cc1c(C)n2c3c(=O)[nH]c(=O)n(C)c3nc2n1CCN1CCN(Cc2ccc(F)cc2)CC1
Second: C=CCOC/C=C/C#CCN(CC=C)Cc1ccc(OC)cc1OC
The “activity change, negative = inhibition” value of the first is higher: 16.1% for the first, 14.3% for the second.

For `COc1ccccc1CN1CC[C@@H](CO)N(C)c2ncccc2C1`, the Potency was 31.6 µM (active).
`CN1CCC2(C1)CN(CC1CCOCC1)c1ccc(C(=O)NCCCn3ccnc3)cc12` (centres undefined) was tested, and the Potency was 39.8 µM (active).
`CC(=O)N[C@H]1CN(c2cncc(C(=O)N3CCCC3)n2)C[C@@H]1C1CC1` was tested, and the Potency was 28.2 µM (active).
For `O=C([C@@H]1C[C@H](c2ccc(F)cc2)N([S+](=O)([O-])C2CC2)C1)N1CCN(c2ccccn2)CC1`, the Potency was 20 µM (active).
With `CC(=O)N1CCCC2(C1)CN(C)c1ccc(C(=O)NC3CC3)cc12` (centres undefined) the Potency was 25.1 µM (active).
With `O=C(NC1CC1)c1ccc2c(c1)C1(CCN(CC3CC3)C1)CN2Cc1ccccc1` (centres undefined) the Potency was 31.6 µM (active).

Compared with `O=C(Nc1cccc(Cl)c1)[C@@H]1C[C@H](c2ccc(F)cc2)N([S+](=O)([O-])C2CC2)C1`, `O=C(Nc1cccnc1)[C@@H]1C[C@@H](c2ccc(F)cc2)N([S+](=O)([O-])c2ccccc2)C1` is lower in “activity change, negative = inhibition” value: -4.57% [at 86.2 µM] for the first, -8.21% [at 86.2 µM] for the second.

In the case of `O=C1Nc2ccccc2CC12CCN(CC1CC1)C2` (centres undefined), the “activity change, negative = inhibition” value is reported as 20.3% [at 86.2 µM].
